Experimental data reported in PubChem BioAssay (NCI).
Where “and” joins values, the source holds several entries; their conditions need not be identical. Identical values can stand only once. This is part of a sample that, as a whole, favours compounds with a hit. Of some 79,000 tested, about 15% had one in any assay. Some structures have more than one record in an assay (separate samples or runs), and their calls can disagree. Calls of active or inactive are those of the source. No stated cut-off is given here; in the data, active means growth inhibition above about 70%; inactive means the rest.

Columns and labels:
[1] = NCI Yeast Anticancer Drug Screen. Data for the rad50 strain (AID 155);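 further: 0% = growth of vehicle-only cultures of the same strain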; conditions: S. cerevisiae rad50 strain growth inhibition, stronger effect = higher value
In short: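 DNA repair mutant yeast, compound exposure, growth read-out; inhibition is taken relative to vehicle.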

[2] = NCI Yeast Anticancer Drug Screen. Data for the mec2-1 strain (AID 157); conditions: S. cerevisiae mec2-1 strain, stronger effect = higher value
In short: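 Readout is yeast growth inhibition, normalised to vehicle-treated controls, in the mec2-1 strain exposed to compound.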

[3] = NCI Yeast Anticancer Drug Screen. Data for the sgs1 mgt1 strain (AID 161);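 further: 0% = growth of cultures given vehicle only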; conditions: S. cerevisiae sgs1 mgt1 strain, stronger effect = higher value
In short: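 Compounds are added to genetically altered yeast, and growth is compared with cultures given vehicle alone to give percent inhibition.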

[4] = NCI Yeast Anticancer Drug Screen. Data for the cln2 rad14 strain (AID 165);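 further: 0% = growth equal to vehicle treated cultures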; conditions: S. cerevisiae cln2 rad14 strain, stronger effect = higher value
In short: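 Relative to vehicle controls, growth inhibition of compound-treated cln2 rad14 yeast was recorded.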

[5] = NCI Yeast Anticancer Drug Screen. Data for the bub3 strain (AID 167); conditions: S. cerevisiae bub3 mutant strain, stronger effect = higher value
In short: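 In this screen, a yeast mutant lacking normal mitotic checkpoint function is challenged with compound. Relative growth versus vehicle gives the inhibition value.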

[6] = NCI Yeast Anticancer Drug Screen. Data for the mlh1 rad18 strain (AID 175); conditions: S. cerevisiae mlh1 rad18 strain growth inhibition, stronger effect = higher value
In short: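 Test agents were incubated with a yeast strain of defined genotype (DNA damage repair defect). Inhibition of growth was derived by comparison with vehicle-exposed cultures.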

[7] = at 5.0 µM (retest, dose inferred, filed as 0.5)
[8] = at 50.0 µM (retest, dose inferred, filed as 5.0)

| SMILES | growth inhibition [1, 7] | growth inhibition [1, 8] | growth inhibition ([1]; at 50.0 µM) | growth inhibition [2, 7] | growth inhibition [2, 8] | growth inhibition ([2]; at 50.0 µM) | growth inhibition [3, 7] | growth inhibition [3, 8] | growth inhibition ([3]; at 50.0 µM) | growth inhibition [4, 7] | growth inhibition [4, 8] | growth inhibition ([4]; at 50.0 µM) | growth inhibition [5, 7] | growth inhibition [5, 8] | growth inhibition ([5]; at 50.0 µM) | growth inhibition [6, 7] | growth inhibition [6, 8] | growth inhibition ([6]; at 50.0 µM) |
| --- | --- | --- | --- | --- | --- | --- | --- | --- | --- | --- | --- | --- | --- | --- | --- | --- | --- | --- |
| [I][Hg][CH2]C1COCC([CH2][Hg][I])O1 (centres undefined) | 0% (inactive) | 5% (inactive) | 98.7% (active) | 4% (inactive) | 6% (inactive) | 99.5% (active) | 0% (inactive) | 9% (inactive) | 99.2% (active) | -1% (inactive) | 7% (inactive) | 98.2% (active) | 5% (inactive) | -8% (inactive) | 99.5% (active) | 0% (inactive) | 7% (inactive) | 99.2% (active) |
| C[CH2][Sn]([Cl])([Cl])[CH2]C | 20% (inactive) and 26% (inactive) | 58% (inactive) and 79% (active) | 70.3% (active) and 68.2% (inactive) | 10% (inactive) and 16% (inactive) | 75% (active) and 85% (active) | 53.3% (inactive) and 77.2% (active) | 12% (inactive) and 21% (inactive) | 50% (inactive) and 68% (inactive) | 55.9% (inactive) and 44.2% (inactive) | 2% (inactive) and 31% (inactive) | 42% (inactive) and 35% (inactive) | 53.9% (inactive) and 48.2% (inactive) | 17% (inactive) and 11% (inactive) | 69% (inactive) and 58% (inactive) | 48.5% (inactive) and 41.8% (inactive) | 19% (inactive) and 30% (inactive) | 45% (inactive) and 81% (active) | 33.9% (inactive) and 23.1% (inactive) |
| CC(CCS(C)(=O)=O)([N+](=O)[O-])[N+](=O)[O-] | 48% (inactive) | 99% (active) | 55.2% (inactive) | 16% (inactive) | 99% (active) | 55% (inactive) | 28% (inactive) | 99% (active) | 52.6% (inactive) | 14% (inactive) | 99% (active) | 56.4% (inactive) | 27% (inactive) | 99% (active) | 99% (active) | 24% (inactive) | 100% (active) | 98.3% (active) |
| Cc1ccccc1C[As](C)(=O)O | -157% (inactive) | -140% (inactive) | 9.95% (inactive) | -50% (inactive) | -47% (inactive) | 2.45% (inactive) | -64% (inactive) | -58% (inactive) | 0.1% (inactive) | -62% (inactive) | -58% (inactive) | 14.8% (inactive) | -76% (inactive) | -76% (inactive) | 0.25% (inactive) | -147% (inactive) | -104% (inactive) | 0.35% (inactive) |
| N#CC(C#N)=Cc1ccc2c(c1)OC(Cl)O2 (centres undefined) | 25% (inactive) | 46% (inactive) | 59.6% (inactive) | 26% (inactive) | 27% (inactive) | 49.2% (inactive) | 15% (inactive) | 33% (inactive) | 57.5% (inactive) | 15% (inactive) | 18% (inactive) | 55.5% (inactive) | -11% (inactive) | 16% (inactive) | 55.9% (inactive) | 35% (inactive) | 35% (inactive) | 66.5% (inactive) |
| CC(=O)OCC1OC([S-])C(OC(C)=O)C(OC(C)=O)C1OC(C)=O.CC[PH+](CC)CC.CC[PH+](CC)CC.[Au].[Au] (centres undefined) | 100% (active) | 99% (active) | 89.8% (active) | 99% (active) | 99% (active) | 92% (active) | 99% (active) | 99% (active) | 92% (active) | 98% (active) | 99% (active) | 91.3% (active) | 99% (active) | 99% (active) | 89.9% (active) | 96% (active) | 98% (active) | 90% (active) |
| CC(=O)OC1CCC2(C)C3=C(CCC2C1(C)C)C1(C)CCC(C(C)CCC2NC2(C)C)C1(C)CC3 (centres undefined) | -22% (inactive) | 86% (active) | 22.6% (inactive) | 3% (inactive) | 66% (inactive) | 2.5% (inactive) | 23% (inactive) | 98% (active) | 95.8% (active) | 2% (inactive) | 23% (inactive) | -29.1% (inactive) | -1% (inactive) | 79% (active) | 10.8% (inactive) | 6% (inactive) | 84% (active) | 11.2% (inactive) |
| O=[N+]([O-])c1ccccc1 | 11% (inactive) | 75% (active) | 79.2% (active) | 3% (inactive) | 10% (inactive) | -0.5% (inactive) | 3% (inactive) | 17% (inactive) | 27.1% (inactive) | 4% (inactive) | 4% (inactive) | 35.5% (inactive) | 2% (inactive) | 12% (inactive) | 13.3% (inactive) | 6% (inactive) | 19% (inactive) | 39.2% (inactive) |
